Results on 36 compounds are retold here after PubChem BioAssay.

A number with no mark means an inactive call.

The nature of the first assay: plasmodial surface anion channel blockers, osmotic lysis – cell-based, P. falciparum Indochina, OD700, 2 h, primary screen (AID 1155).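 Note: lysis reports solute entry through the parasite surface anion channel PSAC.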 The following applies: P. falciparum Indochina infected erythrocytes, higher = more signal, called active from +8 up or from −8 down.
For the compound `O=C1[C@H]2[C@H]3[C@H](O)[C@H](O)CC(=NO[C@@H]4O[C@H](CO)[C@@H](O)[C@H](O)[C@H]4O)[C@H]3CC[C@H]2C(=O)N1c1ccc(F)cc1F`, the z-score is 0.454.
As to `CC(=O)OC[C@H]1O[C@@H](ON=C2[C@H]3CCn4c(=O)n(-c5ccccc5)c(=O)n4[C@H]3[C@H](O)[C@@H]3O[C@H]23)[C@H](OC(C)=O)[C@@H](OC(C)=O)[C@@H]1OC(C)=O`, the z-score is 0.454.
Same read-out and setting: the same measure for `C#CCCCON=C1C[C@@H](O)[C@@H](O)[C@@H]2[C@@H]3C(=O)N([C@@H](C)c4ccccc4)C(=O)[C@@H]3CC[C@@H]12`: 0.186; for `O=C1[C@H]2[C@H]3[C@H](O)[C@H](O)CC(=NOC[C@@H](O)COCc4ccco4)[C@@H]3CC[C@H]2C(=O)N1C1CCCCC1`: 0.409; for `C[C@]12CCC3c4ccc(OCC5CO5)cc4CCC3C1CC[C@@H]2O` (stereo not given in full): 7.31.
For the compound `CCOC(=O)CCN1C(=O)[C@H]2[C@H]3[C@H](O)[C@H](O)CC(=NO[C@@H]4O[C@H](CO)[C@@H](O)[C@H](O)[C@H]4O)[C@H]3CC[C@H]2C1=O`, the z-score was -0.163.
As for `C=CCOCC1CN2[C@@H](CC[C@@H](C)[C@@H]2c2ccc(Br)cc2)C(=O)O1` (stereo not given in full), the z-score is 0.456.
Turning to `CO[C@H]1COC(=O)[C@H](C)COC(=O)[C@@H](OCc2ccccc2)C=C[C@@H]1C`, the z-score is 0.0669.
With `CC(C)=NOC(C)CN1CCCc2nc(C)c(C)cc21` (stereo not given), the z-score is 0.774.

A short description of the next assay: changes in parasitized red cell lysis, either direction – P. falciparum Indochina, OD700, 3 h, PSAC antagonist project, primary screen (AID 1156). The following applies: P. falciparum-infected erythrocytes, osmotic lysis, higher = more signal, called active from +8 up or from −8 down.
For `COC(=O)CC=C[C@@H](C)[C@@H](C=NOC(C)CN1CCCCc2nc(C)c(C)cc21)OC` (stereo not given in full), the z-score was -0.29.
On the same count and under the same terms, next, `CCOC(=O)[C@H](CC(C)C)NC(=O)CCC1CC(OC(=O)NCc2ccc3c(c2)OCO3)CC2(CCCC(COC(=O)NCCc3ccc(Cl)cc3)O2)O1` (stereo not given in full): -0.254; `CC(CCN1CCc2nc(-c3ccccc3)c(-c3ccccc3)cc2C1)=NO[C@H](C)c1cn([C@H](CO)Cc2ccccc2)nn1`: 1.16; `CC(CCC(=O)OC[C@H]1O[C@H](C#Cc2ccccc2)C=C[C@@H]1Oc1ccc(C)cc1)=NO[C@H](C)c1cn([C@@H]2COC[C@H]2O)nn1`: 1.38.
On to `CC(CCN1CCc2nc(-c3ccccc3)c(-c3ccccc3)cc2C1)=NOC(C)CN1CCCc2nc(C)c(C)cc21` (stereo not given), for which the z-score is 0.959.
On to `CCC1=NOC(CCC2CC(OC(=O)NCc3cccc4c3OCO4)CC3(CCCC(COC(=O)NCCc4ccc(Cl)cc4)O3)O2)C1` (stereo not given), for which the z-score is -0.747.
Same read-out and setting: next, `CCOC(=O)CCN1C(=O)[C@H]2[C@@H]3C(=CC[C@H]2C1=O)C(=O)[C@H]1O[C@H]1[C@H]3O`: 0.587; `CON=C(C)CCC(=O)OC[C@H]1O[C@H](C#Cc2ccccc2)C=C[C@@H]1Oc1ccc(C)cc1`: -0.73; `Cc1cc2c(nc1C)CCCCN2CC(O)CN1CCCc2nc(-c3ccc(Br)cc3)ccc21` (stereo not given): 0.0577.
On to `COC(=O)[C@H](C)NC(=O)CCC1CC(OC(=O)NCc2cccc3ccccc23)CC2(CCCC(COC(=O)NCCc3ccccc3OC)O2)O1` (stereo not given in full), for which the z-score is -0.148.
Turning to `CC#CCOCCC=C1c2ccccc2[C@@H](OC)[C@@H]1C`, the z-score is -0.156.
In the case of `CCO[C@H](c1cc(OC)cc([N+](=O)[O-])c1OC)[C@H](C)[C@@H](OC)[C@H](C)C=CCC(=O)OC`, the z-score was 0.528.
For `O=C1[C@H]2[C@H]3[C@H](O)[C@H](O)CC(=NOC[C@@H](O)COCc4ccco4)[C@@H]3CC[C@H]2C(=O)N1c1cccc(Oc2ccccc2)c1`, the z-score is 1.39.
On the same count and under the same terms, the same measure for `COC(=O)[C@@H]1CC[C@H](C)[C@@H](c2ccc(Br)cc2)N1C[C@@H](O)CN=[N+]=[N-]`: 0.27.
As for `CCOC(=O)[C@H](Cc1ccccc1)NC(=O)CCC1CC(OC(=O)NCc2cccc3ccccc23)CC2(CCCC(COC(=O)NCC3CCCCC3)O2)O1` (stereo not given in full), the z-score was -1.94.
As for `C#CCCCON=C1[C@H]2CCn3c(=O)n([C@@H](CC)c4ccccc4)c(=O)n3[C@H]2[C@H](O)[C@@H]2O[C@H]12`, the z-score is 0.461.
Same read-out and setting: the same measure for `C[C@@H]1C=CCC(=O)OC[C@H](C)C(=O)N[C@@H](Cc2ccccc2)C(=O)OC1`: -0.307.
On to `Cc1ccc2[nH]c3nc(CCCn4ccnc4-c4ccccc4)nnc3c2c1`, for which the z-score is 0.632.
With `CC(CCN1CCc2nc(-c3ccccc3)c(-c3ccccc3)cc2C1)=NO[C@@H](C)c1cc(-c2c(C)cc(C)cc2C)no1`, the z-score is 1.5.
For `O=C1[C@H]2CCn3c(=O)n(Cc4cc5c(cc4Cl)OCO5)c(=O)n3[C@H]2[C@H](O)[C@@H]2O[C@H]12`, the z-score is -0.277.
As to `CCCNC(=O)OC[C@H]1O[C@H](CCON=C[C@@H](NS(=O)(=O)c2ccc(C)cc2)[C@H](C)C=CCC(=O)OC)C=C[C@@H]1Oc1ccc(OC)cc1`, the z-score was 0.518.
Regarding `CCN1C(=O)[C@H]2[C@H]3[C@H](O)[C@H](O)CC(=NOCC[C@@H]4C=C[C@H](OC(C)=O)[C@@H](COC(C)=O)O4)[C@@H]3CC[C@H]2C1=O`, the z-score was -0.376.
On the same count and under the same terms, the same measure for `COc1ccc(O[C@H]2C=C[C@@H](c3ccccc3)O[C@@H]2COC(=O)CCC(C)=NOC[C@@H](O)COCc2ccco2)cc1`: 0.382; for `CC(C)[C@@H](OCc1ccccc1)[C@H](C)C=NOC[C@@H](O)[C@H]1O[C@@H]2OC(C)(C)O[C@@H]2[C@H]1O`: 0.122.
On to `O=C1C2=CC[C@H]3C(=O)N(Cc4ccccc4)C(=O)[C@H]3[C@H]2[C@H](O)[C@@H]2O[C@H]12`, for which the z-score is -0.178.
For the compound `COC(=O)[C@H](C)NC(=O)CCC1CC(OC(=O)NCc2ccc3c(c2)OCO3)CC2(CCCC(COC(=O)NCc3ccccc3)O2)O1` (stereo not given in full), the z-score was 0.049.
Turning to `CC(C)CON=C1C[C@@H](O)[C@@H](O)[C@@H]2[C@@H]3C(=O)N(Cc4ccccc4)C(=O)[C@@H]3CC[C@H]12`, the z-score is 0.99.
Turning to `O=C1[C@H]2[C@H]3[C@H](O)[C@H](O)CC(=NO[C@@H]4O[C@H](CO)[C@@H](O)[C@H](O)[C@H]4O)[C@H]3CC[C@H]2C(=O)N1c1ccc(F)cc1F`, the z-score was 0.887.
Same read-out and setting: next, `CC(=O)OC[C@H]1O[C@@H](ON=C2[C@H]3CCn4c(=O)n(-c5ccccc5)c(=O)n4[C@H]3[C@H](O)[C@@H]3O[C@H]23)[C@H](OC(C)=O)[C@@H](OC(C)=O)[C@@H]1OC(C)=O`: -0.258; `C#CCCCON=C1C[C@@H](O)[C@@H](O)[C@@H]2[C@@H]3C(=O)N([C@@H](C)c4ccccc4)C(=O)[C@@H]3CC[C@@H]12`: -0.195; `O=C1[C@H]2[C@H]3[C@H](O)[C@H](O)CC(=NOC[C@@H](O)COCc4ccco4)[C@@H]3CC[C@H]2C(=O)N1C1CCCCC1`: 0.347.
Same read-out and setting: the same measure for `C[C@]12CCC3c4ccc(OCC5CO5)cc4CCC3C1CC[C@@H]2O` (stereo not given in full): 0.269; for `CCOC(=O)CCN1C(=O)[C@H]2[C@H]3[C@H](O)[C@H](O)CC(=NO[C@@H]4O[C@H](CO)[C@@H](O)[C@H](O)[C@H]4O)[C@H]3CC[C@H]2C1=O`: -0.788; for `C=CCOCC1CN2[C@@H](CC[C@@H](C)[C@@H]2c2ccc(Br)cc2)C(=O)O1` (stereo not given in full): -1.14.
`CO[C@H]1COC(=O)[C@H](C)COC(=O)[C@@H](OCc2ccccc2)C=C[C@@H]1C`: the z-score was -0.258.
Turning to `CC(C)=NOC(C)CN1CCCc2nc(C)c(C)cc21` (stereo not given), the z-score was 0.175.
